# Laboratory results: ChEMBL document CHEMBL3988442, “University of Dundee, Small-Polar-MMV Screening Library” (2021)
# Biological target: T1, Aspartate--tRNA(Asp/Asn) ligase (Mycobacterium tuberculosis (strain ATCC 25618 / H37Rv)) (UniProt P9WFW3)
# T1 sequence (whole entry): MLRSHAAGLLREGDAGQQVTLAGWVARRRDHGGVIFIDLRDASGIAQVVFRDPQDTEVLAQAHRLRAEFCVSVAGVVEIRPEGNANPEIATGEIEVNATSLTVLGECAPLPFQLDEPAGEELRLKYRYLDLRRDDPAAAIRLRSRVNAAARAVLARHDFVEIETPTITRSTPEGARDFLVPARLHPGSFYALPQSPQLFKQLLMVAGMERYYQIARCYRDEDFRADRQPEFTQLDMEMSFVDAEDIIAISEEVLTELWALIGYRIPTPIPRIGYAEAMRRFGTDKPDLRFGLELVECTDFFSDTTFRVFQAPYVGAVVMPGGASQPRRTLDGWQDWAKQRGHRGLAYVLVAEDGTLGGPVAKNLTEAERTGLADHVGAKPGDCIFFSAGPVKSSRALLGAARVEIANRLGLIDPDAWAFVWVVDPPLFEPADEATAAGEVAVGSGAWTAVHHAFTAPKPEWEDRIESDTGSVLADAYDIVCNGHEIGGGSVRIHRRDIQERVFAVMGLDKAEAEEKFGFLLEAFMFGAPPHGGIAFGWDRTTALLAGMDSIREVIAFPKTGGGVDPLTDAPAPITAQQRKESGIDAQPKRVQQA
# Assay: Assay for Asp RNA synthetase-1 from Mycobacterium tuberculosis
# Type: functional
# Design: scale not given: in the data most compounds retested in dose-response had high values
# Settings: 30 µM
row,SMILES,Percent Effect
1,NC(=O)c1cc(C2CCCN(CCOCC(F)(F)F)C2)n[nH]1 (stereo not given),-1.37%
2,COC[C@H]1CCC[C@]12CN(C(=O)NCc1ccccc1)CCO2,-3.75%
3,CCN1CCN(C(=O)c2ccn(C)c(=O)c2)CC1,2.87%
4,Cc1cc(C)c2nc(CN3CCOC(CCO)C3)cc(O)c2c1 (stereo not given),-0.725%
5,CCN1CCC(NC(=O)CN2CCc3c(ncn3C)C2)CC1,-4.88%
6,COc1ncccc1NC(=O)NCC1CCS(=O)(=O)C1 (stereo not given),1.33%
7,CCn1ccnc1CN1CCN(C(C)C(=O)N2CCC(C)CC2)CC1 (stereo not given),-3.5%
8,COc1ccc(C2Nc3cc(Cl)ccc3C3=NCCN32)cc1OC (stereo not given),-3.07%
9,CC1CN(C)CCN1C(=O)c1ccn(-c2cccc(Cl)c2)n1 (stereo not given),-2.06%
10,COc1ccc(C2=CCN(C(=O)C3CCN(C)C(=O)C3)CC2)cc1 (stereo not given),3.17%
11,CNc1cc2c(nn1)CCN(C(=O)C1CCCc3ccccc31)C2 (stereo not given),0.0571%
12,CCc1nnc2n1CCN(CC(=O)Nc1cc(C(C)(C)C)nn1C)C2,0.589%
13,CCOCC1CN(C(=O)N(C)C)Cc2nn(C)cc21 (stereo not given),7.75%
14,CC(=O)c1cccc(NC(=O)COc2c(C)n(C)ccc2=O)c1,1.07%
15,Cc1nccn1C1CCCN(C(=O)COCC(F)(F)F)C1 (stereo not given),-1.01%
16,O=C(NCCCO)Nc1cccc(Cl)c1F,1.48%
17,COCC1c2nnn(CC3CC3)c2CCN1C(=O)c1cccc(F)c1 (stereo not given),-5.71%
18,COc1cccc(-c2nc(CNCCn3cccn3)cs2)c1,-2.68%
19,Cc1nn(CC(=O)N2CCC(Nc3cccnn3)CC2)c(C)c1Cl,-1.63%
20,c1cnnc(N2CCCC(NCc3nnc(-c4ccco4)o3)C2)c1 (stereo not given),-0.7%

row,SMILES,Percent Effect
1,Cc1ncsc1C(=O)Nc1cccc(OCC(F)F)n1,-0.449%
2,c1cnnc(N2CCCC2CNCc2nc(C3CC3)no2)c1 (stereo not given),-4.43%
3,Cc1nc(C2CCCN(C(=O)CO)C2)cc(N2CCOCC2)n1 (stereo not given),-4.78%
4,O=S(=O)(N1CCCCC1)N1CCc2nc(C3CCNCC3)ncc2C1,-1.74%
5,CN(C)C(=O)CS(=O)(=O)Cc1cc(Cl)c2c(c1)OCCCO2,4.36%
6,CCCN1C(=O)CC(N2CCN(c3ccc(F)cc3)CC2)C1=O (stereo not given),5.99%
7,CN(Cc1cn2ccccc2c1C#N)C1CCCN(c2cccnn2)C1 (stereo not given),0.694%
8,c1cc2n(n1)CC(CNCc1ccc(OC3CCCCC3)nc1)CN2 (stereo not given),-3.37%
9,CSc1ccc(-c2nc(CN3CCC(NC(C)=O)C3)c(C)o2)cc1 (stereo not given),2.73%
10,CC(NC(=O)NCCCn1ccnc1)c1ccc2c(c1)OCCCO2 (stereo not given),1.46%
11,Cc1nc(CN2CCCN(CC(=O)Nc3cccnc3)CC2)no1,1.58%
12,CNCC(=O)N1CCCC(c2nccnc2Oc2cccc(F)c2)C1 (stereo not given),1.72%
13,CN1N=C(C(=O)Nc2cc(F)ccc2OCC2CCCO2)CCC1=O (stereo not given),-1.12%
14,CCCNC(=O)Cn1nc(C(C)C)c2cnn(C(C)(C)C)c2c1=O,-6.33%
15,Cc1nc(-c2ccsc2)ccc1C(=O)NCCC1CCCO1 (stereo not given),0.767%
16,CCOCC1CN(C(=O)C2=CCCC2)Cc2cnn(CC)c21 (stereo not given),-0.107%
17,CC(NC(=O)C1=NN(C)C(=O)CC1)c1ccc(F)cc1F (stereo not given),-4.46%
18,CC(=O)N(Cc1noc(C)n1)C1CCN(CCOc2ccccc2)C1 (stereo not given),2.87%
19,CSc1ncc(C(=O)N2C[C@H]3CC[C@@H]2CN(Cc2ccccc2)C3)cn1,1.12%
20,Cc1nc2ccccc2c(=O)n1CCC(=O)N1CCSCC1,1.9%
